Activity calls are given as the source filed them.

This is an account of results in PubChem BioAssay.

For assay [1], the target named is Albumin (Bos taurus) (UniProt P02769). In words: bovine serum albumin binders on microarray, profiling panel, artefact control for SMM control protein annotation, biochemical, small-molecule microarray, Alexa647 label, 635/667 nm fluorescence (AID 1118).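 Also: score merges 667 nm emission intensity and signal-to-noise per printed compound spot.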 Particulars: BSA-A647 binding, fluorescence 635 nm, higher = more signal.
Albumin (Bos taurus), sequence (P02769 whole entry, looked up): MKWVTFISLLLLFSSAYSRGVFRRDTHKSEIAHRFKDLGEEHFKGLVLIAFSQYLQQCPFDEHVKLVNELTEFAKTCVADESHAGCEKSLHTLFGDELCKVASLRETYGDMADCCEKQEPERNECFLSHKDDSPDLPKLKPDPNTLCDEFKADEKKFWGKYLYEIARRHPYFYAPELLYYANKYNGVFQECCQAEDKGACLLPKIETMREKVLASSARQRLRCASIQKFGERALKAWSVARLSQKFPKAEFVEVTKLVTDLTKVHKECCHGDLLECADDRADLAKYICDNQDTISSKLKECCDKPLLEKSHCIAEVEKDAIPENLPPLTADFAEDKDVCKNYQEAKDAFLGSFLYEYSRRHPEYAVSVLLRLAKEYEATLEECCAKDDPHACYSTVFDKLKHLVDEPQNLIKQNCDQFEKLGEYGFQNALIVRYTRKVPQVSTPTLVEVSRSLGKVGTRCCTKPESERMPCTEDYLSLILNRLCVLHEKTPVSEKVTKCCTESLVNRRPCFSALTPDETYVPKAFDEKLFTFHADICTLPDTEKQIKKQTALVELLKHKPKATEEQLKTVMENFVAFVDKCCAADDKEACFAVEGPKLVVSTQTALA
Assay [2] can be described thus: small-molecule microarray binders of probe aXIP, primary screen, biochemical, NeuroSMM set, 635/667 nm fluorescence (AID 1119).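 Also: probe is the protein aXip251-270 applied at 1 µg/mL to compound-printed slides; binding of probe to printed compounds measured as 667 nm fluorescence plus signal to noise.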 To be noted: higher = more signal, called active from +8 up or from −8 down.
The nature of assay [3]: small-molecule binders of probe aNOTCH3, primary screen, biochemical, small-molecule microarray, 635/667 nm fluorescence (AID 1120).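 Also: probe is a biotin-tagged antibody raised against NOTCH3 rather than NOTCH3 protein; score merges spot fluorescence near 667 nm with spot signal to noise.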 Particulars: higher = more signal.
Assay [4] is described as follows: small-molecule binders of probe aNOTCH2, primary screen, biochemical, small-molecule microarray, 635/667 nm fluorescence (AID 1121).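 Also: score merges feature fluorescence read at 667 nm with its signal to noise.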 To be noted: higher = more signal.
The target in assay [5] is Carbonic anhydrase 2 (Homo sapiens) (UniProt P00918). In words: CAII small-molecule binders, profiling panel, biochemical, small-molecule microarray, Alexa647-labelled CAII (AID 1122). Particulars: CAII-A647 binding fluorescence, higher = more signal.
Assay [6] in a line: COS7 lysate on small-molecule microarray, probe aHis, 635 nm (AID 1123).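 Also: z-score combines 667nm fluorescence intensity with signal-to-noise per printed compound spot.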 Particulars: COS7 cell lysate, fluorescence, higher = more signal.
A short description of assay [7]: compound binding in COS7 lysate, probe aLAP1, primary screen, cell lysate, small-molecule microarray (AID 1124).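 Also: lysate comes from COS7 cells expressing LAP1 and is applied at 0.3 µg/mL; score merges spot fluorescence near 667 nm with signal-to-noise over triplicate slides.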 To be noted: probe aLAP1, fluorescence, higher = more signal.
For assay [8], the system named is Sam68 (KHDRBS1). The experiment in a line: Sam68 small-molecule binders, primary screen, biochemical, small-molecule microarray, 635 nm fluorescence (AID 1125).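 Also: score merges 667 nm channel intensity with signal to noise over triplicate slides.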 Particulars: small-molecule microarray binding, higher = more signal.
For assay [9], the system named is Chordin-like protein 2 (CHRDL2). The experiment in a line: CHRDL2 small-molecule binders, primary screen, biochemical, small-molecule microarray, 635 nm fluorescence (AID 1126).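 Also: printed compound slides probed with Chrdl2 protein at 4 µg/mL for 1 h at 4 C; score merges 667 nm emission intensity with signal to noise over three replicate slides.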 To be noted: small-molecule microarray binding, fluorescence 635 nm; higher = more signal.
Assay [10] concerns the target Concanavalin-A (Canavalia ensiformis) (UniProt P02866). In words: ConA small-molecule binders, primary screen, artefact control for SMM control protein annotation, biochemical, small-molecule microarray, Alexa647 label, 635 nm (AID 1127).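 Also: z combines 667 nm emission intensity with signal-to-noise across three replicate slides.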 Particulars: ConA-A647 binding fluorescence, higher = more signal.
Assay [11] in a line: anti-His antibody binders, primary screen, artefact control for SMM control protein annotation, biochemical, small-molecule microarray, 635 nm fluorescence (AID 1128).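 Also: score merges feature fluorescence with signal-to-noise for each printed compound spot.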 To be noted: anti-His Alexa647 antibody binding, higher = more signal.
The subject of assay [12] is Human papillomavirus type 1a E7 protein (residues 1-88). In words: HPV1a E7 small-molecule binders, primary screen, biochemical, small-molecule microarray, residues 1-88, 635 nm (AID 1129). To be noted: small-molecule microarray binding, fluorescence 635 nm; higher = more signal.
Assay [13] concerns the target Focal adhesion kinase 1 (Homo sapiens) (UniProt Q05397). The experiment in a line: small-molecule microarray binders of FAK, primary screen, biochemical, 635/667 nm fluorescence, BSA, DTT (AID 1130).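 Also: composite of spot emission at 667 nm and signal to noise over triplicate slides.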 Particulars: PTK2 binding, 635 nm fluorescence, higher = more signal.
The test system of assay [14] is Fibrinogen (Alexa647-labelled). The experiment in a line: fibrinogen binders on compound microarrays, profiling panel, artefact control for SMM control-protein annotation, biochemical, small-molecule microarray, 635/667 nm fluorescence (AID 1131).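 Also: z-score merges 667 nm fluorescence with per-spot signal-to-noise over triplicate slides.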 Particulars: fibrinogen-A647 binding fluorescence, higher = more signal.
Assay [15] has as its target Follistatin (Homo sapiens) (UniProt P19883). In words: follistatin binders on small-molecule microarrays, primary screen, biochemical, small-molecule microarray, 635/667 nm fluorescence (AID 1132). To be noted: FST binding, 635 nm fluorescence, higher = more signal.
Assay [16] addresses Fibroblast growth factor 2 (Homo sapiens) (UniProt P09038). In words: FGF2 binders on small-molecule microarrays, primary screen, biochemical, small-molecule microarray, 635/667 nm fluorescence (AID 1133). To be noted: small-molecule microarray binding, FGF2, fluorescence 635/667; higher = more signal.
Assay [17] can be described thus: mitochondrial membrane potential change in A549 cells, profiling panel, cell-based, JC-1 fluorescence, basal, 24 h, 100 nL (AID 1138).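 Also: A549 lung adenocarcinoma cells under basal conditions with no added stimulus; test concentration not given here.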 To be noted: higher = more signal.
The subject of assay [18] is Lefty1. The experiment in a line: Lefty1 binders on small-molecule microarrays, primary screen, biochemical, small-molecule microarray, 635/667 nm fluorescence (AID 1139). To be noted: small-molecule microarray binding, fluorescence 635/667; higher = more signal.
Assay [19] deals with wheat germ agglutinin (Triticum aestivum), Alexa647-labelled. The experiment in a line: wheat germ agglutinin binders on compound microarrays, profiling panel, artefact control for SMM control-protein annotation, biochemical, small-molecule microarray, 635/667 nm fluorescence (AID 1140).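 Also: score merges 667 nm feature emission with signal to noise over triplicate slides.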 Particulars: WGA-A647 binding, 635 nm fluorescence, higher = more signal.
For assay [20], the target named is Luciferin 4-monooxygenase (Photinus pyralis) (UniProt P08659). The experiment in a line: firefly luciferase enzyme inhibitors, primary screen, biochemical, luminescence, purified enzyme, 2006 set (AID 1141).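 Also: cell-free assay with purified firefly luciferase at 100 ng per well in PBS; test concentration not given here.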 To be noted: SteadyGlo luminescence, 30 min, higher = more signal, called active from +8 up or from −8 down.
Luciferin 4-monooxygenase (Photinus pyralis), sequence (P08659 whole entry, looked up): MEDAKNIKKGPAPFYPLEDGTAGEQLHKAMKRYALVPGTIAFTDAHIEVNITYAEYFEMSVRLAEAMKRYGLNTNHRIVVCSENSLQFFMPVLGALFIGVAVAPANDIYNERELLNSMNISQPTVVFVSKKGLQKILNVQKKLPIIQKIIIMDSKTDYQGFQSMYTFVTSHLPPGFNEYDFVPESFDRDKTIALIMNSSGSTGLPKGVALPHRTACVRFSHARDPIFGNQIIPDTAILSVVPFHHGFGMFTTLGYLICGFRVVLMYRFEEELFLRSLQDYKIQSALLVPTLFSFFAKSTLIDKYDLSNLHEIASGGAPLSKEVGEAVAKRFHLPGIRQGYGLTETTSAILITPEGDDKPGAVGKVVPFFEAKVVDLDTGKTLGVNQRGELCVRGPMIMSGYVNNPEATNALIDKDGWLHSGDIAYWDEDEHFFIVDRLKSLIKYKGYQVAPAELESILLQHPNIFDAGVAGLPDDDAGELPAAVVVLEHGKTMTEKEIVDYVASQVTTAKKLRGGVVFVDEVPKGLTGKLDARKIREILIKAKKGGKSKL

Fibroblast growth factor 2 (Homo sapiens), sequence (P09038 whole entry, looked up): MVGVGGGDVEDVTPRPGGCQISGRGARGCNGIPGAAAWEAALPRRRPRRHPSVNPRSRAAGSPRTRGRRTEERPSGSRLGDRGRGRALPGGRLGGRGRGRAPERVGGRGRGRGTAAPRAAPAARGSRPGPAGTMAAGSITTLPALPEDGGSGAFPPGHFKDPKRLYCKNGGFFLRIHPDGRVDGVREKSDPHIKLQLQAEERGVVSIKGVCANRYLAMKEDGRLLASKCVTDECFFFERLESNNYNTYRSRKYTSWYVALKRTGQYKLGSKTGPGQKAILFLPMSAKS
Concanavalin-A (Canavalia ensiformis), sequence (P02866 whole entry, looked up): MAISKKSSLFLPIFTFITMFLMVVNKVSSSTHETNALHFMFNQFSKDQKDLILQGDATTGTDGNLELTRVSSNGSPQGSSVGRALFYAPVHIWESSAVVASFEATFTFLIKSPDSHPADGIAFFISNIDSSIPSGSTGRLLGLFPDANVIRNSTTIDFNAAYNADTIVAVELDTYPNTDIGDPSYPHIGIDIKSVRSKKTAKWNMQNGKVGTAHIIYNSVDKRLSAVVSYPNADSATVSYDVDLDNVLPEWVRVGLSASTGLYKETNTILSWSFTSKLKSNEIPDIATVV
Focal adhesion kinase 1 (Homo sapiens), sequence (Q05397 whole entry, looked up): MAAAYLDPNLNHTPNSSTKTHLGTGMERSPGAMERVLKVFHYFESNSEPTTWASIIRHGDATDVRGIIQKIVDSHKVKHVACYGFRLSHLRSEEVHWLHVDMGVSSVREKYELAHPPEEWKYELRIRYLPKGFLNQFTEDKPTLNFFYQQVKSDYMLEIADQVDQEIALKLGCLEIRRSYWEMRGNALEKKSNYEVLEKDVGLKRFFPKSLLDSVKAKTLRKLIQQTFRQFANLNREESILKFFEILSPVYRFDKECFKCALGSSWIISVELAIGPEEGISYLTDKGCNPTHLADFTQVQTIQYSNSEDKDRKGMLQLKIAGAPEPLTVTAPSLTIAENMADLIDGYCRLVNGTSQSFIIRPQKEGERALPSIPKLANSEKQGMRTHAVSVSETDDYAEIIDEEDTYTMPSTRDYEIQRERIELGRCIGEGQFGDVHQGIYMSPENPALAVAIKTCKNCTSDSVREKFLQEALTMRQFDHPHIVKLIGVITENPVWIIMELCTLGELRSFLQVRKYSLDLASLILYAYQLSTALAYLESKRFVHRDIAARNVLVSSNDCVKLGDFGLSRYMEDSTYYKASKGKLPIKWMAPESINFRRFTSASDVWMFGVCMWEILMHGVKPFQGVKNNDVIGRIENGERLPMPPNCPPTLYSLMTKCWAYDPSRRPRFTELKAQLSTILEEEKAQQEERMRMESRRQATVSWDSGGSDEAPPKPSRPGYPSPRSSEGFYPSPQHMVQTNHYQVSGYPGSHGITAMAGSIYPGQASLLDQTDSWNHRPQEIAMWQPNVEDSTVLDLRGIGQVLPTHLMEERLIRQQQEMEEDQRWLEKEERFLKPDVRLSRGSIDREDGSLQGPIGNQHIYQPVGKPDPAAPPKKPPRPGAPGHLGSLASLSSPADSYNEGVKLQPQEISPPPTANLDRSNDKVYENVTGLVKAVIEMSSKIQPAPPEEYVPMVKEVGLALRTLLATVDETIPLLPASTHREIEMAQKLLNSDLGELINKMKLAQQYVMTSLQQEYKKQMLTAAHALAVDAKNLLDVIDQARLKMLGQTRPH
Follistatin (Homo sapiens), sequence (P19883 whole entry, looked up): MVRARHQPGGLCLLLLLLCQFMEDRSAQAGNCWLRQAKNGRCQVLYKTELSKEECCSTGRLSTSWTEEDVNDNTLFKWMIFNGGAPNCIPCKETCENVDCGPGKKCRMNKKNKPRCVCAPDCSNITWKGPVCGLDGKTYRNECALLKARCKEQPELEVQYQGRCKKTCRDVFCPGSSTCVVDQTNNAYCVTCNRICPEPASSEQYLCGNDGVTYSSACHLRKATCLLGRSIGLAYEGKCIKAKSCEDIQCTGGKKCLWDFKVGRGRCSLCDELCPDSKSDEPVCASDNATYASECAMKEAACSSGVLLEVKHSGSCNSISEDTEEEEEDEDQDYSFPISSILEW

In the case of `CCOC(=O)NN=C1C[C@@H](O)[C@@H](O)[C@@H]2[C@@H]3C(=O)N(c4ccc(F)cc4F)C(=O)[C@@H]3CC[C@H]12`, the composite z-score is 0.123 in assay [1]; -0.0879 in [3]; -0.107 in assay [4]; -0.0212 in assay [5]; 0.0971 in [6]; 0.0173 in assay [7]. Moreover, the composite z-score is 0.108 in assay [8]; 0.529 in assay [9]; 0.0692 in assay [10]; 0.142 in assay [11]; 0.301 in assay [12]; -0.0292 in [13]. Further, the composite z-score in assay [14] came to 0.233; in [15], 0.515; in assay [16], 0.577; in [18], 0.449; in assay [19], 0.161. Besides, the composite Z-score in assay [2] is -0.623 (inactive). Moreover, the z-score in [17] is -0.778; in assay [20] it was 1.18 (inactive).
For `COC(=O)[C@H](C)NC(=O)CCC1CC(OC(=O)NCc2cccc3ccccc23)CC2(CCCC(COC(=O)NCc3ccccc3)O2)O1` (stereo not given in full), the composite z-score in assay [1] was -0.0725; in assay [3], 0.062; in [4] it was -0.104; in assay [5], 0.288; in assay [6] it was 0.763; in assay [7] it was -0.206. In addition, the composite z-score was found to be 1.26 in assay [8]; 0.7 in assay [9]; 0.984 in assay [10]; 0.432 in [11]; 0.976 in [12]; 0.388 in assay [13]. The composite z-score in [14] is 0.893; in assay [15] it was 0.729; in [16] it was 0.846; in [18], 1.17; in assay [19] it was 0.22. Moreover, the composite Z-score in [2] is 0.142 (inactive). Moreover, the values for the z-score in assay [17] and in [20] were -0.139 and 1.09 (inactive), respectively.
With `COC(=O)[C@H](C)NC(=O)CCC1CC(OC(=O)NCc2ccc3c(c2)OCO3)CC2(CCCC(COC(=O)NCCc3ccc(Cl)cc3)O2)O1` (stereo not given in full), the composite z-score in [1] is 0.293; in assay [3], 0.0129; in assay [4] it was -0.0974; in assay [5], 0.0233; in assay [6] it was 0.043; in assay [7] it was -0.0478. The composite z-score in assay [8] was 0.422; in assay [9], 1.26; in assay [10], -0.455; in [11], 1.22; in assay [12], 0.377; in [13], 0.142. The composite z-score in assay [14] stood at 0.275; in assay [15], 0.758; in [16] it was 0.742; in assay [18] it was 0.398; in assay [19], 0.268. The composite Z-score in [2] is 0.0601 (inactive). The z-score in [17] was -0.928; in [20] it was 0.839 (inactive).
Consider `C=C(C)C(=O)OC[C@H]1CN2[C@@H](CC[C@@H](C)[C@@H]2c2ccc(Br)cc2)C(=O)O1`, for which the composite z-score is -0.625 in [1]; -0.0362 in [3]; -0.104 in [4]; 0.079 in assay [5]; 0.379 in assay [6]; 0.318 in assay [7]. In addition, the composite z-score in [8] was 0.428; in [9], 0.698; in assay [10], -0.426; in assay [11], 2.44; in assay [12], 0.0456; in [13], -0.174. Further, the composite z-score in [14] is -0.613; in [15], 0.489; in [16] it was 0.108; in assay [18], 0.264; in assay [19], -0.034. For the same compound, the composite Z-score in assay [2] was 0.27 (inactive). Moreover, the z-score in assay [17] is 0.47; in assay [20], -2.88 (inactive).
As to `COCOc1ccc(Br)cc1C(=O)C=Cc1ccc2c(c1)OCO2`, the composite z-score was -0.0265 in assay [1]; -0.132 in assay [3]; -0.169 in [4]; -0.321 in [5]; -0.576 in [6]; -0.684 in assay [7]. For the same compound, the composite z-score in assay [8] was -0.562; in assay [9], 0.525; in assay [10], -0.723; in assay [11], 0.263; in assay [12], -0.396; in assay [13], -0.141. For the same compound, the composite z-score in assay [14] was 0.962; in [15], 0.516; in [16] it was 0.449; in assay [18], 0.471; in [19], 0.69. For the same compound, the composite Z-score in assay [2] is 1.33 (inactive). The z-score was 2.57 in assay [17] and -2.08 (inactive) in [20].
Take `CCOC(=O)CCN1C(=O)[C@H]2[C@H]3[C@H](O)[C@H](O)CC(=NNC(=O)OCC)[C@H]3CC[C@H]2C1=O`: the composite z-score in [1] is -0.898; in assay [3], 0.0927; in assay [4], -0.145; in assay [5], 0.505; in assay [6], 0.294; in [7], -0.0069. The composite z-score in assay [8] is 0.398; in assay [9], 1.27; in assay [10], -2.61; in assay [11] it was 0.307; in assay [12], -0.113; in assay [13], 0.276. For the same compound, the composite z-score in assay [14] is -1.05; in assay [15] it was 0.799; in assay [16], 0.406; in assay [18] it was 1.01; in [19] it was -0.656. Also, the composite Z-score in assay [2] was -0.17 (inactive). The z-score in assay [17] is -0.918; in assay [20], 0.303 (inactive).
